The results in this text go back to PubChem BioAssay (NCATS).

Records with an inconclusive call do not appear. Calls of active or inactive are those of the source. Calls follow the shape of the dose curve; as a rule, active = well fitted inhibition curve with a large enough effect; inconclusive = small, poorly fitted or top-dose-only effect; inactive = flat fitted curve, though single readings scatter.
% is scaled to controls: 0 for no effect and ±100 for the full control effect; potency is read from the fitted curve at half-maximal effect.

The test deals with MKL-2. Nature of the test: qHTS assay to identify novel small-molecules to repurpose for Merkel cell carcinoma treatment (AID 1296009). Also: nearly all actives have a fitted effect of over 60% in size. The conditions noted are these: MCC and control cell lines, CellTiter-Glo viability, 72 h; series mostly up to 46 µM; activity change, negative = cytotoxicity: at the top concentration. Summed up:
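Cells were treated for 72 hr at 37 degree celsius with compounds in 8- or 11-point dose response. Viability was read by CellTiter-Glo luminescence, normalized to no-cell (cytotoxicity) and DMSO controls.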
(In general: qHTS replaces the single test concentration by a dilution series.)
In the case of `COC(=O)c1nc(Cl)c(Cl)nc1N`, the Potency was 0.299 µM (active).

As for `O=C(O)Cc1ccc2c(c1)C(=O)c1ccccc1CO2`, the “activity change, negative = cytotoxicity” value was 9.29% (inactive).

For the compound `O=C(O)/C=C\C(=O)O`, the “activity change, negative = cytotoxicity” value is 20.1% (inactive).

Regarding `CN(C)[C@@H]1C(=O)C(C(=O)NCN2CCCC2)=C(O)[C@@]2(O)C(=O)C3=C(O)c4c(O)cccc4[C@@](C)(O)C3C[C@@H]12` (some centres not stated), the “activity change, negative = cytotoxicity” value is -19.3% (inactive).

Turning to `Cc1[nH]cnc1CN1CCc2c(c3ccccc3n2C)C1=O`, the “activity change, negative = cytotoxicity” value was 0.689% (inactive).

Consider `O=C(O)Cc1ccc(-c2ccccc2)cc1`, for which the “activity change, negative = cytotoxicity” value was 20.1% (inactive).

As to `CNC(=O)c1c(I)c(NC(=O)CCCCC(=O)Nc2c(I)c(C(=O)O)c(I)c(C(=O)NC)c2I)c(I)c(C(=O)O)c1I`, the “activity change, negative = cytotoxicity” value is -4.81% (inactive).

In the case of `COc1cccc2c1C(=O)c1c(O)c3c(c(O)c1C2=O)C[C@@](O)(C(=O)CO)C[C@@H]3O[C@H]1C[C@H](N)[C@H](O[C@@H]2CCCCO2)[C@H](C)O1`, the Potency was 0.0473 µM (active).

As for `N=C1N=C(N)c2cc3ccccc3cc21`, the Potency was 24.3 µM (active).

As to `O=C(CCN1CCN(CCO)CC1)N1c2ccccc2Sc2ccc(C(F)(F)F)cc21`, the “activity change, negative = cytotoxicity” value is 16.3% (inactive).

As to `CC(C)(C)c1nnc(NS(=O)(=O)c2ccc(N)cc2)s1`, the “activity change, negative = cytotoxicity” value is 8.32% (inactive).

For the compound `COC(=O)C1=C(C)NC(C)=C(C(=O)OCC(C)=O)C1c1ccccc1[N+](=O)[O-]` (configuration not stated), the Potency is 10.6 µM (active).

As for `CCCCCCCCCCCCOCCO`, the “activity change, negative = cytotoxicity” value was 9.51% (inactive).

With `CCCCCCCCCCCCCCCC(=O)OC(C)C`, the “activity change, negative = cytotoxicity” value was 19.5% (inactive).

Consider `COC(=O)C1=C(C)NC(C)=C(C(=O)OCC(C)C)C1c1ccccc1[N+](=O)[O-]` (configuration not stated), for which the Potency is 5.96 µM (active).

`Oc1c(Br)cc(Br)c2cccnc12`: the Potency was 4.22 µM (active).

As for `COc1ccnc2c1CCCCC2S(=O)c1nc2ccccc2[nH]1` (configuration not stated), the “activity change, negative = cytotoxicity” value is 3.29% (inactive).

For the compound `CCCCC1C(=O)N(c2ccccc2)N(c2ccc(O)cc2)C1=O` (configuration not stated), the Potency was 0.596 µM (active).

Consider `Cc1c(N)c(=O)n(-c2ccccc2)n1C`, for which the “activity change, negative = cytotoxicity” value is 11.9% (inactive).

As for `O=C(OCc1ccccc1)c1ccccc1`, the “activity change, negative = cytotoxicity” value is 10.6% (inactive).

Turning to `[O-][n+]1ccccc1SSc1cccc[n+]1[O-]`, the Potency is 0.58 µM (active).

For the compound `O=C(O)c1ccccc1Nc1cccc(C(F)(F)F)c1`, the “activity change, negative = cytotoxicity” value was 11% (inactive).

On to `CC1(C)S[C@@H]2[C@H](NC(=O)[C@H](N)c3ccccc3)C(=O)N2[C@H]1C(=O)O`, for which the “activity change, negative = cytotoxicity” value is 13.3% (inactive).

Take `CC(C(=O)O)c1ccc(C(=O)c2ccccc2)s1` (configuration not stated): the “activity change, negative = cytotoxicity” value was 7.33% (inactive).

For `CCCCCCCC/C=C/C(=O)O`, the “activity change, negative = cytotoxicity” value is -21% (inactive).

Take `CC(=O)c1ccc(OCC(=O)N2CCCCC2)cc1`: the “activity change, negative = cytotoxicity” value is 7.32% (inactive).

As to `Nc1ccc(C(=O)O)c(O)c1`, the “activity change, negative = cytotoxicity” value is 7.12% (inactive).
